Bioassay records from PubChem BioAssay.
Tau fibril FP = inhibitors of human tau fibril formation; P10636; K18 P301L tau heparin fibrillization, Alexa594 FP, 6 h; Potency, µM (doses to about 57.7 µM), usual class: inhibitors; hit rate 0.39% among 280,000; note: nearly all actives have a fitted effect of over 55% in size
Target sequence (P10636 561-689 P618L limits assumed): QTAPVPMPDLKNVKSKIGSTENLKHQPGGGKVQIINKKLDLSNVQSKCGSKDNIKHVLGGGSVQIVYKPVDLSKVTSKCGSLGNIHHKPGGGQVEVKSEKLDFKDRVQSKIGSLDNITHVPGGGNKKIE
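Human K18 P301L fragment (15 uM unlabeled plus 0.24 uM Alexa 594-labeled) in 100 mM sodium acetate pH 7 with compound, aggregation induced by 20 uM heparin for 6 hr at 37 C. ThT (30 uM) added for 1 hr, then Alexa 594 FP read.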
Tau fluor cs = counter-screen for tau fibril formation inhibitors. tau K18 P301L Alexa594 fluorescence, heparin fibrillization. hit rate 0.93% among 280,000. AID 1463. Potency, µM (highest dose often 57.7 µM); note: nearly all actives have a fitted effect of over 55% in size
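Human tau K18 P301L (15 uM unlabeled, 0.24 uM Alexa 594-labeled) in 100 mM sodium acetate pH 7 with 20 uM heparin, 6 hr at 37 C. ThT 30 uM added, 1 hr ambient; Alexa 594 FP and total fluorescence read at 555/632 nm.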
Tau fibril ThT = tau fibrillization inhibition (ThT binding) | P10636 | recombinant tau K18 P301L (four-repeat tau fragment), heparin-induced fibrillization, ThT fluorescence | Potency, µM (doses to about 57.4 µM), actives largely listed as inhibitors | hit rate 2.1% among 270,000 | AID 1460; note: nearly all actives have a fitted effect of over 55% in size
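Heparin-induced (20 uM) aggregation of recombinant human K18 P301L tau, 15 uM unlabeled with 0.24 uM labeled, pH 7 acetate buffer, 6 hr at 37 C with compound. Fibrils quantified by 30 uM ThT fluorescence after 1 hr ambient incubation.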
G9a block = blocks human histone lysine methyltransferase G9a; G9a H3K9 monomethylation, AlphaScreen, 2 h; AID 504332; Q96KQ7; hit rate 8.8% among 350,000; Potency, µM (top dose mostly 102 µM), actives largely listed as inhibitors; note: nearly all actives have a fitted effect of over 75% in size
Target sequence (Q96KQ7 913-1193 limits assumed): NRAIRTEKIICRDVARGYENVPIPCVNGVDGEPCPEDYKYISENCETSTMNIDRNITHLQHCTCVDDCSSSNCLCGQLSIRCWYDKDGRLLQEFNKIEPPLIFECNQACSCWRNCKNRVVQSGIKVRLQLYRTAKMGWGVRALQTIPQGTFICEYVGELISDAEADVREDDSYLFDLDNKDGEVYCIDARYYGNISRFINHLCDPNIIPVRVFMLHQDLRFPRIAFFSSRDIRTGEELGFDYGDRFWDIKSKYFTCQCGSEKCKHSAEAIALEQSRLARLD
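Enzyme 20 nM + cpd, 15 min RT; add b-H3K9 pep 500 nM / SAM 20 uM; 2 h RT; anti-H3K9me1 Ab 0.5 ug/mL + SA donor / anti-rabbit acceptor beads 20 ug/mL each, 10 min; AlphaScreen read.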
Sfp PPTase inh = inhibitors of Bacillus subtilis Sfp phosphopantetheinyl transferase; hit rate 3.5% among 310,000; Potency, µM, hits mostly inhibitors; Biochemical Sfp PPTase activity, qHTS; Q9F4F7; AID 1490;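 note: the enzyme is Sfp with the accession as filed and its product quenches rhodamine fluorescence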
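With Hepes-Na pH 7.6 buffer containing 10 mM MgCl2, Sfp (15 nM) modified BHQ-2-YbbR (12.5 uM) using rhodamine-CoA (5 uM). Two reads 30 minutes apart at 525/598 nm yielded each well's rate.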
FBPA coupling cs = coupling enzyme interference in Giardia aldolase counter-screen; coupling enzyme system counterscreen, AmpLite Red fluorescence; AID 2472; hit rate 0.67% among 290,000; activity change, negative = inhibition, % at 58.2 µM, hits read low; in the data active = activity change below about -30%
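Counterscreen of the coupled detection system alone, without aldolase: glyceraldehyde-3-phosphate coupling enzymes plus AmpLite Red readout. Compounds at 57.5 uM final, 10 min RT preincubation, 20 min RT reaction, fluorescence 525/598 nm.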
A number is an active result; ! = not active in a repeat; [ ] = another dose, or the depositor's remark. Rows were chosen to be rich in hits. Some 11% of all compounds tested hit in one or more screens of this group. Unless noted, calls come from the whole dose curve; as a rule, active = well fitted curve in the direction sought with a large enough effect; inconclusive = small, poorly fitted or top-dose-only effect, or another doubt; inactive = no such curve, though single readings can be large; an effect the other way counts as inactive or inconclusive.

How did COc1ccc(-c2nc(S(=O)(=O)c3ccc(Cl)cc3)c(N3CCCCCC3)o2)cc1 do in these assays?
Tau fibril FP: inactive; Tau fluor cs: inconclusive; Tau fibril ThT: inconclusive; G9a block: 20µM

How did CCn1c(SCC(=O)N/N=C(\C)c2ccncc2)nnc1-c1ccccc1 do in these assays?
Tau fibril FP: inactive; Tau fluor cs: inactive; Tau fibril ThT: inactive; G9a block: inactive[0.501 µM]; Sfp PPTase inh: inactive; FBPA coupling cs: inactive

Results for O=C(Nc1ccc(N2CCOCC2)cc1)C1CC(=O)N(c2ccccc2)C1 (centres undefined) ?
Tau fibril FP: inactive[2.34 µM]; Tau fluor cs: inactive; Tau fibril ThT: 4.47µM; G9a block: inactive; Sfp PPTase inh: inactive; FBPA coupling cs: inactive

What do the screens show for `Cc1ccc(/C=C/C(=O)c2ccccc(=O)c2O)c(C)c1`?
Tau fibril FP: inactive; Tau fluor cs: inactive; Tau fibril ThT: inconclusive; G9a block: 50µM; Sfp PPTase inh: inconclusive; FBPA coupling cs: inactive

How did COc1ccc(-c2noc(-c3cc(C(C)C)[nH]n3)n2)cc1 do in these assays?
Tau fibril FP: inconclusive; Tau fluor cs: inconclusive; Tau fibril ThT: inconclusive; G9a block: inactive

How did COc1ccc(C(=O)CNC2=NCCC2)cc1 do in these assays?
Tau fibril FP: inactive; Tau fluor cs: inactive; Tau fibril ThT: inactive; G9a block: inactive; Sfp PPTase inh: inactive; FBPA coupling cs: inactive

How did Cc1[nH][nH]c(=O)c1C(c1ccc(-c2ccc(C(=O)O)cc2)o1)c1c(C)[nH][nH]c1=O do in these assays?
Tau fibril FP: inconclusive; Tau fluor cs: inactive; Tau fibril ThT: 11µM; G9a block: 3.5µM; Sfp PPTase inh: inactive; FBPA coupling cs: -63

What do the screens show for `NC(=Nc1ccc(N)cc1)C(N)=Nc1ccc(N)cc1`?
Tau fibril FP: inconclusive; Tau fluor cs: inconclusive; Tau fibril ThT: 8.9µM; G9a block: inconclusive; Sfp PPTase inh: inactive; FBPA coupling cs: inactive

How did COc1cc(C2CC(=O)Nc3c2c(=O)[nH]c2nc4ccccc4n32)ccc1O (centres undefined) do in these assays?
Tau fibril FP: inactive; Tau fluor cs: inactive; Tau fibril ThT: inactive; G9a block: inactive

What do the screens show for `Cc1ccc(NC(=O)CC2SC3=NCCN3C2=O)cc1` (centres undefined)?
Tau fibril FP: inactive; Tau fluor cs: inactive; Tau fibril ThT: inactive; G9a block: 7.1µM; Sfp PPTase inh: 71µM; FBPA coupling cs: inactive

How did CCc1nc2sc(C(C)=O)c(N)c2c2c1CCCC2 do in these assays?
Tau fibril FP: inactive; Tau fluor cs: inactive; Tau fibril ThT: inactive; G9a block: inactive[12.7 µM]; Sfp PPTase inh: inactive; FBPA coupling cs: inactive

How did COc1cc(CCC(=O)OCC(=O)Nc2ccc(Br)cc2F)cc(OC)c1OC do in these assays?
G9a block: inactive; Sfp PPTase inh: inactive; FBPA coupling cs: inactive

Results for COc1ccccc1-n1c(Cc2cccs2)n[nH]c1=S ?
Tau fibril FP: inactive; Tau fluor cs: inactive; Tau fibril ThT: inactive; G9a block: 3.5µM; Sfp PPTase inh: inactive; FBPA coupling cs: inactive

What do the screens show for `CCOC(=O)N1CCc2c(sc3c2c(=O)n(-c2ccc(Cl)cc2)c(=O)n3Cc2cccc(OC)c2)C1`?
Tau fibril FP: inactive; Tau fluor cs: inactive; Tau fibril ThT: inactive; G9a block: inactive

How did COC(=O)c1c(NC(=O)c2ccoc2C)sc(C)c1C do in these assays?
G9a block: inconclusive; Sfp PPTase inh: inactive

What do the screens show for `O=C(COC(=O)CSc1ccc2ccccc2c1)NC1CC1`?
Tau fibril FP: inactive; Tau fluor cs: inactive; Tau fibril ThT: inactive; G9a block: 50µM; Sfp PPTase inh: inactive; FBPA coupling cs: inactive

What do the screens show for `CN1CCN(C(=O)CSc2nnc(COc3ccccc3)o2)CC1`?
G9a block: 40µM; Sfp PPTase inh: inactive; FBPA coupling cs: inactive

Results for O=C1c2ccccc2C(=O)c2cc(S(=O)(=O)Nc3ccccc3)ccc21 ?
Tau fibril FP: inconclusive; Tau fluor cs: 14µM[quencher]; Tau fibril ThT: 22µM; G9a block: inconclusive; Sfp PPTase inh: inactive; FBPA coupling cs: inactive

How did Cc1ccc(NC(=O)C2CCN(c3ncnc4c3nc3n4CCCCC3)CC2)nc1 do in these assays?
G9a block: inactive; Sfp PPTase inh: inactive
